PubChem BioAssay (Tox21)
Values joined by “and” are separate entries in the source; they are usually repeats but may differ in a detail not shown here. Identical values can stand only once. Inconclusive results are not listed. A number with no mark means an inactive call. Active and inactive are the calls of the source. The call rests on the fitted dose curve; in most records, active means well fitted inhibition curve with a large enough effect in the repeat runs; inconclusive means weak or mixed curves; inactive means flat fitted curve, though single readings scatter.

Assay: qHTS assay to identify small molecule HDAC inhibitors (AID 1259364); further: nearly all actives have a fitted effect of over 45% in size; on activity change, negative = inhibition: top concentration of the series differs between compounds
Details: HCT-116 HDAC-Glo I/II luminescence, 2 h; series mostly up to 92.4 µM; activity change, negative = inhibition: at the top concentration
Excerpt: U.S. Tox21 Program National Center for Advancing Translational Sciences [NCATS] NIH Chemical Genomics Center [NCGC] U.S. Environmental Protection Agency [EPA] National Institutes of Environmental Health Sciences [NIEHS] National Toxicology Program [NTP] U.S. Food and Drug Administration [FDA] Tox21 Assay Overview: Histone deacetylases (HDACs) are a group of epigenetic enzymes that regulate gene expression by histone deacetylation. HDACs are capable of introducing epigenetic modifications and such aberrations contribute to the onset and progression of several human diseases, thus making HDACs a popular therapeutic target. For identifying endogenous class I/II HDAC inhibitors a homogenous, luminogenic HDAC I/II cell based assay was used to measure the relative activity of class I and II HDACs from cells. Wild type HCT-116 cells were used to screen Tox21 libraries for identifying class I/II HDAC inhibitors.
Tox21 Assay Protocol Summary: HCT-116 cells were dispensed at 1,500 per well in 5uL of culture medium into white solid bottom 1536-well plates (Greiner Bio-One, Monroe, NC) using a Multidrop Combi (Thermo Scientific, Waltham, MA) dispenser. The assay plates were incubated at 37 C and 5% CO2 for an overnight, and then 23nL of compounds dissolved in DMSO and positive control were transferred using a Pintool station (Wako, San Diego, CA). The assay plates were incubated at 37C and 5% CO2 for 2hr. After compound treatment, 4uL of HDAC-Glo reagent (Promega Corporation, Madison, WI) was added to each well of the assay plates using Flying Reagent Dispenser (FRD, Aurora Discovery, San Diego, CA) and incubated the assay plates at room temperature for 30min. The luminescence signal was quantified using a ViewLux plate reader (Perkin Elmer, Shelton, CT).
On the % scale 0 is the no-effect control and ±100 the full control effect; potency means the concentration at half of the fitted maximal effect.

| SMILES | activity change, negative = inhibition | Potency |
| --- | --- | --- |
| Brc1c(NC2=NCCN2)ccc2nccnc12 | 4.6% [at 42.5 µM] |  |
| COCCc1ccc(OCC(O)CNC(C)C)cc1 (stereo not given) |  | inactive |
| NS(=O)(=O)c1ccccc1Cl | -3.47% |  |
| CC(C)CCCC(C)N (stereo not given) | -1.55% [at 42.5 µM] |  |
| CC(C(=O)O)c1ccc(CC2CCCC2=O)cc1 (stereo not given) | -1.86% [at 42.5 µM] |  |
| NC(=O)Nc1ccccc1 | -0.707% |  |
| COc1cc(C(=O)N2CCCCCCC2)cc(OC)c1OC | 4.72% [at 42.5 µM] |  |
| CCCN1CCCC[C@H]1C(=O)Nc1c(C)cccc1C | 0.978% [at 42.5 µM] |  |
| O=C(CCCN1CCC(O)(c2cccc(C(F)(F)F)c2)CC1)c1ccc(F)cc1 | 6.79% [at 42.5 µM] |  |
| O=C1CCCCCCCCCCCN1 |  | inactive |
| Cc1cc(O)cc2c1O[C@](C)(CCC[C@H](C)CCC[C@H](C)CCCC(C)C)CC2 | 1.1% [at 42.5 µM] |  |
| NC(=O)c1cn(Cc2c(F)cccc2F)nn1 | -5.36% [at 42.5 µM] |  |
| Cc1ccc(=O)n(-c2ccccc2)c1 | 1.81% [at 42.5 µM] |  |
| Cc1ccc(C#N)cc1 | -5.93% |  |
| CC(C)(C)c1ccc(O)c(O)c1 |  | inactive |
| CCn1ccnc1CC1COc2ccccc2O1 (stereo not given) | -4.94% [at 42.5 µM] |  |
| OCCCC1CCCCC1 | 1.36% |  |
| C[C@H](NC(CCc1ccccc1)C(=O)O)C(=O)N1CCC[C@H]1C(=O)O (stereo not given in full) | 6.8% [at 42.5 µM] |  |
| CCCCOCCOCCOCCCC | -6.01% |  |
| CCS(=O)(=O)c1ccc(OC)c(C(=O)OC)c1 | 3.88% [at 42.5 µM] |  |

| SMILES | activity change, negative = inhibition | Potency |
| --- | --- | --- |
| O=C[C@H](O)[C@@H](O)[C@H](O)[C@H](O)CO | 1.16% |  |
| C/C=C(\C)C#N | 1.25% |  |
| CN1N=C(C(N)=O)CCC1=O | 1.44% [at 42.5 µM] |  |
| COc1ccc2c(c1)c(CC(=O)OCC(=O)O)c(C)n2C(=O)c1ccc(Cl)cc1 | 6.16% [at 42.5 µM] |  |
| C[C@](N)(Cc1ccc(O)cc1)C(=O)O | -0.294% [at 8.39 µM] |  |
| CCCCCCCCCCCC | -2.18% |  |
| CCOC(=O)[C@H](CCc1ccccc1)N[C@@H](C)C(=O)N1[C@H](C(=O)O)C[C@@H]2CCC[C@@H]21 | 2.24% [at 42.5 µM] |  |
| CC/C=C\CC/C=C/C(OCC)OCC | 0.759% |  |
| CC(C)(O)C#CC(C)(C)O | 4.2% |  |
| Cc1c(NC(C)C)c(=O)n(-c2ccccc2)n1C | -2.39% [at 42.5 µM] |  |
| O=c1cc(-c2ccccc2)oc2ccccc12 |  | 24.3 µM (active) and 17.6 µM (active) |
| CO[Si](CCCOCC1CO1)(OC)OC (stereo not given) |  | inactive |
| COc1ccc(CCN(C)CCCC(C#N)(c2cc(OC)c(OC)c(OC)c2)C(C)C)cc1OC (stereo not given) | 8.5% [at 42.5 µM] |  |
| CC(=O)Nc1c(I)cc(I)c(C(=O)O)c1I | 0.198% [at 42.5 µM] |  |
| Nc1ccccc1S(=O)(=O)O | -8.25% |  |
| COC(=O)c1c(Cl)c(Cl)c(C(=O)OC)c(Cl)c1Cl |  | inactive |
| NC(=O)c1ccc([N+](=O)[O-])cc1 | -7.09% |  |
| C=COCC1CCC(CO)CC1 (stereo not given) | 4.33% |  |
| CN(C)CCCSc1ccccc1NC(=O)/C=C/c1ccccc1 |  | 8.41 µM (active) |
| Cc1nc2c([nH]1)c(=O)n(C)c(=O)n2Cc1ccco1 | 9.06% [at 42.5 µM] |  |
